Where “and” joins values, the source holds several entries; their conditions need not be identical. Equal entries are not always repeated. Structures can show the parent of a compound that is named as a salt. Unmarked numbers belong to inactive results.
Tested on: Plasmodium falciparum NF54/iGP1_RE9H ulg8 stage V gametocytes
Test: gametocyte viability (luciferase signal relative to DMSO control) (% of DMSO control); higher = less gametocytocidal activity, active = 50 or less
Conditions: exposure time: 72 h
Method in brief: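 NF54/iGP1_RE9Hulg8 stage V gametocytes (day 12; ~2.5% gametocytemia, 3% hematocrit) were incubated with compounds at 10 µM or 1 µM final, in one well each, for 72 h at 37 °C in medium with 0.5% Albumax II. Luminescence after D-luciferin addition was read on an IVIS Lumina II. Viability refers to the mean of plate DMSO vehicle wells.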

SMILES	gametocyte viability (concentration: 1 µM)	gametocyte viability (concentration: 10 µM)
O=S(=O)(c1cccc2c(I)cccc12)N1CCCNCC1	102	94.1
COc1cc2ncc(-c3ccccc3)nc2cc1OC	99.5	91.9
N#CC(=Cc1ccc(O)c(O)c1)C(=O)NCc1ccccc1	95.7	101
Cc1ccc(S(=O)(=O)Nc2nc3ccccc3nc2Nc2ccc3nsnc3c2)cc1	87.4	103
Oc1cccc(-c2nc(N3CCOCC3)c3oc4ncccc4c3n2)c1	115	111
Cc1ccc(NC(=O)c2ccc(CN3CCN(C)CC3)cc2)cc1Nc1nccc(-c2cccnc2)n1 [Imatinib Mesylate]	108	111
CS(=O)(=O)N1CCN(Cc2cc3nc(-c4cccc5[nH]ncc45)nc(N4CCOCC4)c3s2)CC1	97.2	108
Nc1cc(C(F)(F)F)c(-c2cc(N3CCOCC3)nc(N3CCOCC3)n2)cn1	107	98.6
COc1ccc(S(=O)(=O)N(C(C)=O)c2ccccc2/C=C/c2cc[n+]([O-])cc2)cc1	98	112
Cc1ccc(S(=O)(=O)/C=C/C#N)cc1	103	3.38 (active)
Cc1cn(-c2cc(NC(=O)c3ccc(C)c(Nc4nccc(-c5cccnc5)n4)c3)cc(C(F)(F)F)c2)cn1 [Nilotinib (AMN-107)]	111	107
N#CC1(c2ccc(NC(=O)c3cccnc3NCc3ccncc3)cc2)CCCC1 [Apatinib (YN968D1)]	96	95.4
O=C(Nc1cccc(Cl)c1)Nc1ncc(CCNc2ncnc3ccsc23)s1	110	120
CC(C)c1cnc(NC(=O)Cc2ccccc2)s1	94.5	92
O=C(O)c1cc(N(Cc2ccccc2O)Cc2cc(O)ccc2O)ccc1O [Lavendustin A]	98.5	99.4
Cc1ccc(F)c(NC(=O)Nc2ccc(-c3cccc4[nH]nc(N)c34)cc2)c1 [Linifanib (ABT-869)]	90.6	89.4
O=C(O)c1ccc2c(c1)nc(Nc1cccc(Cl)c1)c1ccncc12	101	107
CC(C)c1cnn2c(NCc3ccccc3)cc(NCCCCCCN)nc12	102	86.5
O=C(NOCC1CC1)c1ccc(F)c(F)c1Nc1ccc(I)cc1Cl	93.2	98.6
O=C(O)c1cc(NCc2cc(O)ccc2O)ccc1O [2-Hydroxy-5-(2,5-dihydroxybenzylamino)benzoic acid]	103	109

SMILES	gametocyte viability (concentration: 1 µM)	gametocyte viability (concentration: 10 µM)
CN(C)C1CCN(C(=O)c2ccc(NC(=O)Nc3ccc(-c4nc(N5CCOCC5)nc(N5CCOCC5)n4)cc3)cc2)CC1	102	107
O=C(O)c1ccc(Nc2ncc3c(n2)-c2ccc(Cl)cc2C(c2c(F)cccc2F)=NC3)cc1	102	103
CC(C)n1nc(-c2cc3cc(O)ccc3[nH]2)c2c(N)ncnc21	105	103
O=c1c(-c2ccc(O)cc2)coc2cc(O)cc(O)c12 [Genistein]	95.5	83.9
Nc1nc(N)c2nc(-c3cccc(O)c3)c(-c3cccc(O)c3)nc2n1	110	109
Cc1ccc(-n2nc(C(C)(C)C)cc2NC(=O)Nc2ccc(OCCN3CCOCC3)c3ccccc23)cc1 [BIRB 796 (Doramapimod)]	96	98.8
O=c1cc(-c2ccc(O)cc2)oc2cc(O)cc(O)c12 [Apigenin]	101	65.3
COc1cc(N2CCC(N3CCN(C)CC3)CC2)ccc1Nc1ncc(Cl)c(Nc2ccccc2S(=O)(=O)C(C)C)n1	73.9	41.9 (active)
CCC[C@H](NC(=O)/C(C#N)=C/c1cccc(Br)n1)c1ccccc1	114	106
CNCCNS(=O)(=O)c1cccc2cnccc12	104	108
CCS(=O)(=O)c1cccc(-c2cc(C(=O)NC3CCN(C)CC3)c(C)c3[nH]c4ncc(C)cc4c23)c1	106	84.2
O=c1cc(N2CCOCC2)oc2c(-c3ccccc3)cccc12	105 and 79.5	103 and 92
CCc1cccc(CC)c1NC(=O)N1Cc2[nH]nc(NC(=O)c3ccc(N4CCN(C)CC4)cc3)c2C1	109	68.7
COC(=O)/C=C/c1cc(O)ccc1O [Erbstatin analog]	97.8	99.1
N#C/C(=C\c1ccc(O)c(O)c1)C(N)=O	93.5	98
CO[C@H]1C[C@@H]2CC[C@@H](C)[C@@](O)(O2)C(=O)C(=O)N2CCCC[C@H]2C(=O)O[C@H]([C@H](C)C[C@@H]2CC[C@@H](O)[C@H](OC)C2)CC(=O)[C@H](C)/C=C(\C)[C@@H](O)[C@@H](OC)C(=O)[C@H](C)C[C@H](C)/C=C/C=C/C=C/1C [Rapamycin (Sirolimus)]	99.3	79.7
COc1cccc2cc(-c3nc([C@H]4CC[C@H](C(=O)O)CC4)n4ncnc(N)c34)[nH]c12	108	109
CO[C@H]1C[C@@H]2CC[C@@H](C)[C@@](O)(O2)C(=O)C(=O)N2CCCC[C@H]2C(=O)O[C@H]([C@H](C)C[C@@H]2CC[C@@H](O)[C@H](OC)C2)CC(=O)[C@H](C)/C=C(\C)[C@@H](O)[C@@H](OC)C(=O)[C@H](C)C[C@H](C)/C=C/C=C/C=C/1C [Rapamycin]	97.3	97.3
COc1cc(Nc2c(C#N)cnc3cc(OCCCN4CCN(C)CC4)c(OC)cc23)c(Cl)cc1Cl [Bosutinib (SKI-606)]	86.4	98.1
CCOc1ccn(-c2ccc(F)cc2)c(=O)c1C(=O)Nc1ccc(Oc2ccnc(N)c2Cl)c(F)c1	95.8	92.2

SMILES	gametocyte viability (concentration: 1 µM)	gametocyte viability (concentration: 10 µM)
C[C@@H]1CCN(C(=O)CC#N)C[C@@H]1N(C)c1ncnc2[nH]ccc12	107	110
Nc1nc(Nc2ccc(S(N)(=O)=O)cc2)nn1C(=O)c1c(F)cccc1F	101	85.9
N#C/C(=C\c1cc(Cl)cc(Cl)c1)c1cccnc1	98.1	101
NC1(Cc2ccc(Cl)cc2)CCN(c2ncnc3[nH]ccc23)CC1	114	78.9
COc1ccc(S(=O)(=O)N(CCO)c2ccccc2CN(C)CC=Cc2ccc(Cl)cc2)cc1	112	102
S=C(NCc1ccc2c(c1)OCO2)N1CCN(c2ncnc3c2oc2ccccc23)CC1 [Amuvatinib (MP-470)]	98.1	110
NC(=O)c1ccc(-c2nc(-c3ccccn3)c(-c3ccc4c(c3)OCO4)[nH]2)cc1	101	125
O=C(Nc1c[nH]nc1-c1nc2ccc(CN3CCOCC3)cc2[nH]1)NC1CC1	131	113
Cn1c(Nc2ccc(C(F)(F)F)cc2)nc2cc(Oc3ccnc(-c4ncc(C(F)(F)F)[nH]4)c3)ccc21	103	104
C[C@@H](N)[C@H]1CC[C@H](C(=O)Nc2ccncc2)CC1	107 and 110	107 and 111
C[C@@H](Oc1cc(-n2cnc3ccc(CN4CCN(C)CC4)cc32)sc1C(N)=O)c1ccccc1C(F)(F)F	103	81.6
Cc1ccc(Nc2nccc(N(C)c3ccc4c(C)n(C)nc4c3)n2)cc1S(N)(=O)=O [Pazopanib HCl]	98	109
CC(C)(C)Cn1c(N)nc2ccc(-c3[nH]c(C(C)(C)C)nc3-c3ccc(F)cc3)nc21	97.8	105
O=C(O)c1ccc2nc(-c3ccccc3)c(-c3ccccc3)nc2c1	98.6	95.2
Cc1ccc(C(=O)Nc2cccc(C(F)(F)F)c2)cc1Nc1nc(-c2cccnc2)nc2c1cnn2C	100	98.7
Cn1cnc2c(NCc3ccccc3)nc(NCCO)nc21 [Olomoucine]	95.2	91.5
Cc1[nH]c(/C=C2\C(=O)Nc3ccc(S(=O)(=O)N(C)c4cccc(Cl)c4)cc32)c(C)c1C(=O)N1CCN(C)CC1	107	92.8
CO[C@H]1C[C@@H]2CC[C@@H](C)[C@@](O)(O2)C(=O)C(=O)N2CCCC[C@H]2C(=O)O[C@H]([C@H](C)C[C@@H]2CC[C@@H](OP(C)(C)=O)[C@H](OC)C2)CC(=O)[C@H](C)/C=C(\C)[C@@H](O)[C@@H](OC)C(=O)[C@H](C)C[C@H](C)/C=C/C=C/C=C/1C [Deforolimus (Ridaforolimus)]	90.2	86.2
O=C1NC(=O)/C(=C\c2ccc3nccnc3c2)S1	94.4	101
COc1cc(Nc2ncc(F)c(Nc3ccc4c(n3)NC(=O)C(C)(C)O4)n2)cc(OC)c1OC	99.8	104
